# Results filed as inconclusive are left out. Where a call stands in place of a potency, no number is given. Where a structure was tested more than once in an assay, its records may differ in their call. The source made the active and inactive calls. Unless noted, the call rests on the fitted dose curve; in most records, active means well fitted curve in the direction sought with a large enough effect; inconclusive means small, poorly fitted or top-dose-only effect, or another doubt; inactive means no such curve, though single readings can be large; an effect the other way counts as inactive or inconclusive.
# Key:
# [1] = qHTS for Inhibitors of Plasmodium falciparum (DD2) proliferation (AID 504314); further: potency means the concentration at half of the fitted maximal effect;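 on activity, negative = inhibition: parasite DNA measured by SYBR Green fluorescence after red cell lysis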
# How it was run: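 Erythrocytes infected with P. falciparum (0.3% parasitemia, 2.5% hematocrit final) were incubated with compounds for 72 h at 37C, 5% CO2. Parasite DNA was detected by SYBR Green I fluorescence after saponin/Triton lysis, normalized to artemisinin (0.29 uM) and DMSO controls.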
# [2] = qHTS for Inhibitors of Plasmodium falciparum (GB4) proliferation (AID 504315); further: nearly all actives have a fitted effect of over 50% in size; further: potency means the concentration at half of the fitted maximal effect
# How it was run: (§1)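 Erythrocytes infected with P. falciparum line (0.3% parasitemia, 2.5% hematocrit final) incubated with compounds 72 h at 37 °C, 5% CO2; SYBR Green lysis buffer added, fluorescence read next day. Normalized to 0.29 uM artemisinin and DMSO.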
# [3] = qHTS for Inhibitors of Plasmodium falciparum (7G8) proliferation (AID 504316); further: nearly all actives have a fitted effect of over 65% in size; further: potency means the concentration at half of the fitted maximal effect
# How it was run: as §1
# [4] = qHTS for Inhibitors of Plasmodium falciparum (HB3) proliferation (AID 504318); further: nearly all actives have a fitted effect of over 60% in size; further: potency means the concentration at half of the fitted maximal effect
# How it was run: as §1
# [5] = qHTS for Inhibitors of Plasmodium falciparum (CP250) proliferation (AID 504320); further: potency means the concentration at half of the fitted maximal effect
# How it was run: as §1
# [6] = molecular target: Atrial natriuretic peptide receptor 1 (Homo sapiens) (UniProt P16066); test: Natriuretic polypeptide receptor (hNpr1) antagonism - Pilot CMLD screen (AID 1347052; calls by dose curve;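 further: HEK293 cells with hNpr1 stimulated by hNppA peptide at 0.1 nM; cGMP level read as GloSensor luciferase luminescence after agonist stimulation; series mostly up to about 9.2 µM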)
# Sequence of Atrial natriuretic peptide receptor 1 (Homo sapiens) (P16066 whole entry, looked up): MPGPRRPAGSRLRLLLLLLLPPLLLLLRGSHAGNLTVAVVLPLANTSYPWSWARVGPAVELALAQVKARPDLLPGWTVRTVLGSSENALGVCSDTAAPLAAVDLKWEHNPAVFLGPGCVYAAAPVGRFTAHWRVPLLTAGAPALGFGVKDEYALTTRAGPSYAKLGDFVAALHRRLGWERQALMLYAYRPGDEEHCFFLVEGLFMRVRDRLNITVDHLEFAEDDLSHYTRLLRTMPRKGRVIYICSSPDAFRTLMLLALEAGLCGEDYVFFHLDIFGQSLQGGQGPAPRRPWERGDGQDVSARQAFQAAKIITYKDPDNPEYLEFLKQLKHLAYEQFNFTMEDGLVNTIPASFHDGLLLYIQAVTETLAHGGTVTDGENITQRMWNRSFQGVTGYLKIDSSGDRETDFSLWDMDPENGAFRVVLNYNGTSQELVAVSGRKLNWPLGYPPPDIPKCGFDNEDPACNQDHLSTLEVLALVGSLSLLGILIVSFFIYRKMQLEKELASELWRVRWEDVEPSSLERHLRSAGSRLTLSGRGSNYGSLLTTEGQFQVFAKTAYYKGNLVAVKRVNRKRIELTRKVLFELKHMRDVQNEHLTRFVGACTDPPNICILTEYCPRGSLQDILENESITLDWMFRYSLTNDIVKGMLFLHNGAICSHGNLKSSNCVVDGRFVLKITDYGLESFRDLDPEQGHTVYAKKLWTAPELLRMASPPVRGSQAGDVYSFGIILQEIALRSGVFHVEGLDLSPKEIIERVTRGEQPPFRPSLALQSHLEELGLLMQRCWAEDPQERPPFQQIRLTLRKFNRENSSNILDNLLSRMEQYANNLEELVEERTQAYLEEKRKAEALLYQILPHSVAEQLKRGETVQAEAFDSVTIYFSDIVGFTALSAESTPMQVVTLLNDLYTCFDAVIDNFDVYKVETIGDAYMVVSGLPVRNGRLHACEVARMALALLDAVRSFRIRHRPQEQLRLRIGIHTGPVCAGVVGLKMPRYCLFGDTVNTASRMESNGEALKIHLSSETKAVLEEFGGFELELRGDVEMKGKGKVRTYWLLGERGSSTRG
SMILES,Potency [1],Potency [2],Potency [3],Potency [4],Potency [5],Potency [6],"activity, negative = inhibition [1]"
CCN1C(=O)N[C@@H](c2ccccc2)[C@@H](C(=O)OC)[C@H]1C,inactive,inactive,inactive,inactive,inactive,inactive,
C[C@H]1Cc2c(COc3ccccc3)nc3c(c2CO1)CN(C(=O)c1cccnc1)CC3,,inactive,inactive,inactive,inactive,inactive,0.654% [at 1.12 µM] (inactive)
CCOC(=O)CCN1C(=O)[C@@H]2[C@H]3[C@H](O)[C@H](O)CC(=NNC(=O)OCc4ccccc4)[C@H]3CC[C@H]2C1=O,inactive,inactive,inactive,inactive,inactive,inactive,
CCC(=O)OC1(C)C(=O)C=C2C=C(c3ccc(C#N)cc3)OC=C2C1=O (configuration not stated),inactive,inactive,inactive,inactive,inactive,inactive,
COc1ccc([C@]23Cc4cc(C#N)ccc4[C@H](O2)c2c(c4ccc(OC)cc4oc2=O)O3)cc1,inactive,inactive,1.69 µM (active) and inactive,inactive,inactive,inactive,
C=COC[C@@H]1CN2[C@H](c3ccc(Br)cc3)[C@H](C)CC[C@H]2C(=O)O1,inactive,inactive,inactive,inactive,inactive,inactive,
C[C@H]1C[C@@H](C)O[C@@]2(C1)C(=O)Nc1ccccc12,inactive,inactive,inactive,inactive,inactive,inactive,
COC(=O)CCC(=O)OC1(C)C(=O)C=C2C=C3CCCN3C=C2C1=O (configuration not stated),inactive,inactive,inactive,inactive,inactive,inactive,
Cc1cc2c(c(=O)n1Cc1ccccc1)[C@H]1O[C@](CCCCN3C(=O)c4ccccc4C3=O)(Cc3c1ccc1ccccc31)O2,1690 nM (active),1510 nM (active),1.51 µM (active),1510 nM (active),1690 nM (active),inactive,
COc1ccc(C2=CC3=C(Br)C(=O)C(C)(OC(=O)c4ccc(Cl)nc4)C(=O)C3=CO2)cc1 (configuration not stated),inactive,inactive,inactive,inactive,inactive,inactive,
COCCN1C=C2C(=O)C(C)(OC(=O)C3CCCC3)C(=O)C(c3ccccc3)=C2C=C1CCCC(=O)OC (configuration not stated),inactive,inactive,inactive,inactive,inactive,inactive,
CC(=O)OC[C@H]1O[C@H](c2ccc(C(C)=O)cc2)C=C[C@H]1OC(C)=O,inactive,inactive,inactive,inactive,inactive,inactive,
CC1(OC(=O)c2cnc3ccccc3n2)C(=O)C=C2C=C(C3CC3)OC=C2C1=O (configuration not stated),inactive,inactive,inactive,inactive,inactive,inactive,
COc1ccc2c(c1)O[C@H](c1ccc3c(c1)OCO3)[C@@H](OC(=O)Nc1ccc(C)c(Br)c1)C2=O,inactive,inactive,inactive,inactive,inactive,inactive,
CO[C@H](c1ccccc1Br)[C@H](C)C=CCCO,inactive,inactive,inactive,inactive,inactive,inactive,
CCOC(=O)CN1C(=O)NC(c2cccc(F)c2)C(C(C)=O)=C1C (configuration not stated),inactive,inactive,inactive,inactive,inactive,inactive,
COC(=O)C(C(C)=O)[C@@H](NC(=O)OC(C)(C)C)c1ccccc1 (some centres not stated),inactive,inactive,inactive,inactive,inactive,inactive,

# Source: PubChem BioAssay (NCATS)
